assay: Peg3 promoter luciferase inhibitors, potency, dose response, cell-based, HeLa, CREF/GAPDH counter-screen panel (AID 624167); details: CREF/GAPDH counter-screens; run 2, dose range 1, at 100 µM (top of the series)

Compared with O=C(CNC(=O)C(c1ccccc1)c1ccccc1)N/N=C/c1ccc(O)cc1O, O=C(N/N=C/c1c(O)ccc2ccccc12)c1ccc(CO)nc1 is lower in inhibition: 22.3% for the first, 3.42% for the second.

First: CCCCC(=O)NC(c1ccc(OC)cc1)c1ccc2cccnc2c1O (stereo not given)
Second: CC(C)(C)c1ccc(Cn2c(=O)cnc3ccccc32)cc1
The inhibition of the first is lower: 20.5% for the first, 96.6% for the second.

Going from CN1C/C(=C/c2ccccc2[N+](=O)[O-])C(=O)/C(=C\c2ccccc2[N+](=O)[O-])C1 to CC1=NOC(=O)/C1=C\c1ccc(-c2ccccc2Br)o1, the inhibition rises from 53.9% to 98.7%.

Going from CCCCCCN1C=C/C(=C\C=C(C#N)C#N)c2ccccc21 to O=c1c2ccccc2sc2nc(CCl)nn12, the inhibition rises from 22.9% to 99.3%.

First: O=C(O)c1ccc(CN2C(=O)c3cccc4c([N+](=O)[O-])ccc(c34)C2=O)cc1
Second: O=C(O)c1ccc(N/N=C/c2ccc3c(c2)OCO3)cc1
The inhibition of the first is higher: 100% for the first, 97.7% for the second.

Going from COc1cc(C(=O)N/N=C(\c2ccccc2)c2ccccn2)cc(OC)c1OC to CCN(CC)S(=O)(=O)c1cccc(C(=O)N/N=C(\C)c2ccc(O)cc2O)c1, the inhibition falls from 11.7% to -50.5%.

Going from CN(C)CC1CCC/C(=C\c2ccc(OC(=O)c3ccc(Cl)cc3)cc2)C1=O (stereo not given) to CN(C)S(=O)(=O)c1ccc(-c2csc(N/N=C/c3ccc(O)cc3)n2)cc1, the inhibition rises from 84.9% to 91.1%.

With OCCCNc1nccc(-c2cc(Nc3cccc(Cl)c3)ncn2)n1 the inhibition was 51.4%.

Reference: PubChem BioAssay AID624167 (Sanford-Burnham Center for Chemical Genomics, 2012)
